From PubChem BioAssay AID1159604 (The Scripps Research Institute Molecular Screening Center, 2016)
This is one part of the list. A number with no mark means an inactive call. Activity calls are given as the source filed them.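 The calls were made as follows: active = IC50 of 10 µM or lower in the counterscreen; inactive = IC50 above 10 µM.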

Assay: optical artefacts quenching TruHits bead signal – biochemical, TruHits beads, AlphaScreen, artefact control for ASK1 inhibitor project, dose response (AID 1159604);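 also: loss of AlphaScreen light from TruHits beads alone with no ASK1 enzyme present; potency of signal reduction so a low IC50 flags an assay artifact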
Details: signal interference counterscreen

SMILES | IC50
COc1cc2nc(Nc3cccc(N(C)C)c3)nc(Nc3cc(OC)c(OC)c(OC)c3)c2cc1OC | 8.29 µM (active)
FC(F)(F)c1cccc(CNc2nc(N3CCN(Cc4ccc5c(c4)OCO5)CC3)nc3c2ncn3-c2ccccc2)c1 | > 20.1 µM
COc1ccc(CCNc2cc(C)nc(Nc3cccc(N(C)C)c3)n2)cc1 | 4.77 µM (active)
CN1CCN(c2nc(C3COc4ccccc4O3)nc3ccc(-c4cn[nH]c4)cc23)CC1 (configuration not stated) | > 19.2 µM
Nc1nc(Nc2ccc(N3CCOCC3)cc2)cc(-c2ccc3[nH]ccc3c2)n1 | 11.9 µM
FC(F)(F)c1cccc(CNc2nc(Nc3ccc(N4CCOCC4)cc3)nc3c2ncn3-c2ccsc2)c1 | > 20.1 µM
FC(F)(F)c1cccc(CNc2nc(N3CCN(c4ccccn4)CC3)nc3c2ncn3-c2ccsc2)c1 | > 20 µM
COc1cc(Nc2nc(N3CCc4ccccc4C3)nc3c2ncn3-c2ccccc2)cc(OC)c1OC | > 20.1 µM
Cc1cc(Nc2ccc3c(c2)OCO3)nc(Nc2cccc(N(C)C)c2)n1 | 4.88 µM (active)
Cc1ccccc1-c1cscc1Nc1cnn(-c2cccc(C(=O)Nc3ccc(N4CCOCC4)cc3)c2)c1 | > 19.2 µM
c1ccc(-c2ncn[nH]2)c(Nc2ccnc(Nc3ccc(N4CCOCC4)cc3)c2)c1 | > 19.2 µM
Fc1cnc(Nc2ccc(N3CCNCC3)cc2)cc1-n1cnc(Nc2ccccc2)n1 | > 19.2 µM
